Screens deposited in PubChem BioAssay by National Center for Advancing Translational Sciences (NCATS).
In the library only some 6% were active in any assay of this set; here they are far more common.
D1 potentiator – Potentiators of Human D1 Dopamine Receptor: qHTS; HEK293 TREx D1 cells, calcium flux, dopamine EC20 potentiation; potentiation, % at 10 µM; 0.036% of 360,000 active; AID 504651, 2011; in the data active means potentiation above about 30%; further: 0% is about no effect
Target sequence (P21728 whole entry, looked up): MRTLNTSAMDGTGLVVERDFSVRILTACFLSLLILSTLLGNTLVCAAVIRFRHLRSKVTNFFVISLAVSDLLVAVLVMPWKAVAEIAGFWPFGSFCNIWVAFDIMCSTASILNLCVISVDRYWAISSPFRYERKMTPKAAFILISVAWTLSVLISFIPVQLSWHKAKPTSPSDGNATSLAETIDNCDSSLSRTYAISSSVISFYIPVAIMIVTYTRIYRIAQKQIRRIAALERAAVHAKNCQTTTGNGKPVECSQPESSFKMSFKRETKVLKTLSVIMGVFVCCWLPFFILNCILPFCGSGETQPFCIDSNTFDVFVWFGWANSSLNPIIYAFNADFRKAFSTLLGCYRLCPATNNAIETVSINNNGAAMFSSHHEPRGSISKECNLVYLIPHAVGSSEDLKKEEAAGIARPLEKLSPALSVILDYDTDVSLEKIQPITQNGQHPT
D3 ag – qHTS of D3 Dopamine Receptor Agonist: qHTS; D3R DiscoveRx beta-arrestin cells, luminescence, 90 min; 0.58% of 410,000 active; max activation, %; AID 652048, 2013; in the data active means max activation above about 30%; further: 0% is about no effect
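Agonist-mode cell screen: cells plated at 1500/well and incubated overnight at 37 °C, then exposed to library compounds for 90 min at 37 °C. Detection reagent was added for 30–60 min at room temperature, and luminescence was read.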
D1 ag – Allosteric Agonists of the Human D1 Dopamine Receptor: qHTS; D(1A) dopamine receptor (Homo sapiens), P21728; 1% of 360,000 active; activation, % at 2 µM; AID 504660, 2011; HEK293 T-REx D1 cells, calcium flux, agonist mode; in the data active means activation above about 30%; further: 0% is about no effect
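Agonism was scored from calcium flux recorded over 180 s (1 read/s) after pintool compound addition, following a 10-cycle baseline. Cells were inducible force-coupled HEK293 TREx D1, plated overnight at 30 C and loaded with no-wash calcium dye.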
DRD3 antagonist – qHTS of D3 Dopamine Receptor Antagonist: qHTS. D(3) dopamine receptor (Homo sapiens), P35462. AID 652054, 2013. 2.5% of 360,000 active. D3R cells, DiscoveRx beta-arrestin luminescence, antagonist mode; active compounds read low. max response, negative = inhibition, %; in the data active means max response below about -50%; inconclusive means no clear call, values can overlap the other calls; further: on the % scale 0 is the no-effect control and ±100 the full control effect
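Cells expressing the human receptor were seeded at 1500 cells/well, incubated overnight at 37 degrees C in 5% CO2, then exposed to library compounds with dopamine controls for 90 minutes at 37 degrees C before luminescent detection.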
D1 antagonist – Antagonist of Human D 1 Dopamine Receptor: qHTS; activity change, negative = inhibition, % at 10 µM; 3.2% of 360,000 active; D(1A) dopamine receptor (Homo sapiens), P21728; HEK293 TREx D1 cells, calcium flux, dopamine EC80; active compounds read low; AID 504652, 2011; in the data active means activity change below about -30%; further: on the % scale 0 is the no-effect control and ±100 the full control effect
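Allosteric or orthosteric antagonism assessed as attenuation of the calcium response to EC80 dopamine, added 180 s after compound, in induced HEK293 Trex D1 cells loaded with no-wash calcium dye.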
Active calls of the source: *; ? = inconclusive; / = no result given; ! = a repeat was not active.

SMILES | D1 potentiator | D3 ag | D1 ag | DRD3 antagonist | D1 antagonist
COc1cc2c(cc1OC)C(c1ccccc1)N(C(=O)C(C)(C)C)CC2 (centres undefined) | 3.9 | -4.4 | -0.9 | -1.9 | 0.5
CC(C)(C)NC(=O)c1oc2ccccc2c1COc1ccccc1 | 6.1 | -2.1 | 30.7* | -4.9 | 7.1
O=C(NCCN1C(=O)S/C(=C\c2ccc(Cl)c([N+](=O)[O-])c2)C1=O)C1=COCCO1 | -5.8 | -7.8 | 8.1 | -55.2* | -56.9*
O=C(NN1C(=O)/C(=C/c2ccc(O)cc2)SC1=S)c1ccccc1O | -1.8 | -2.8 | 67.3* | -5.8 | -26.6
O=C(Nc1ccc2c(c1)Cc1ccccc1-2)c1ccco1 | -1.6 | 3.8 | 4.6 | -97.8* | -11.3
CCC(Oc1ccccc1)C(=O)Nc1cc(-c2ccccc2OC)nn1-c1ccccc1 (centres undefined) | 4.4 | -4.7 | -0.7 | / | 0.1
O=C(CSc1nnnn1-c1ccccc1)CC(=O)Nc1ccc(Cl)cc1 | -4.5 | 0.2 | 6.9 | 7.1 | -33.9*
Cc1cc2nc(-c3ccc[nH]c3=O)[nH]c2cc1C | -8.6 | -1.5 | 1.4 | -16.7 | -64.7*
COc1ccc(S(=O)(=O)N(C)c2ccc(OC(=O)C(C)Oc3ccc(F)cc3)cc2)cc1 (centres undefined) | -2.9 | 3.7 | 20.5 | 7.3 | -3.0
Cc1cccc(C)c1-n1nnnc1C(c1ccnc2ccccc12)N1CCN(CCN(C)C)CC1 (centres undefined) | / | 2.7 | / | -8.7 | /
Cc1c(OCC(=O)NCc2ccccn2)ccc2c(-c3ccccc3)cc(=O)oc12 | -2.1 | -4.5 | 0.2 | 9.0 | 5.0
COc1ccc(-n2nc(C(=O)N(C)c3cc(Cl)ccc3OC)c3c4ccccc4n(C)c3c2=O)cc1 | 0.8 | -0.8 | 0.2 | / | 10.4
CC1CC2=C(C(=O)O1)C(c1ccc(Cl)cc1)Nc1ccccc1N2 (centres undefined) | -0.5 | -4.5 | 0.9 | -52.1* | -11.8
COc1ccccc1N1CCN(C(=O)CSc2nc(C)c(C)c(=O)[nH]2)CC1 | -3.0 | -18.9 | 0.9 | -17.0 | -30.2*
CCCn1c(=O)c(C(=O)NCc2ccccc2)c(O)c2ccccc21 | -3.6 | 8.1 | 8.6 | 23.5 | 19.5
COc1ccc(Oc2cc(C)c3ccccc3n2)cc1 | 7.0 | 30.3* | 2.0 | -7.1 | 20.6
CC(c1ccccc1)C(CC(=O)O)C(=O)NC1CCCCC1 (centres undefined) | -4.5 | 3.8 | 0.9 | 24.3 | -30.8*
CCOC(=O)c1ccccc1NC(=O)N1CCOc2ccc(Cl)cc21 | -2.6 | 8.6 | 3.5 | / | 1.4
CCCc1ccc(C(=O)NNc2cccc(C)c2)cc1 | -0.3 | 3.4 | 0.7 | -13.4 | -8.0
CCn1cc(Cl)c(C(=O)Nc2cccc(C(F)(F)F)c2)n1 | -0.4 | 2.8 | 1.3 | 2.2 | -35.8*
Cc1c(Cl)cccc1NC(=O)C(C)n1c(=O)cc(C)c2c(C)nn(-c3ccccc3)c21 (centres undefined) | -4.5 | 3.1 | 1.4 | / | 10.8
CCCSc1nc(O)c(C2OC(=O)c3c2ccc(OC)c3OC)c(=O)n1-c1ccccc1 (centres undefined) | -4.3 | -7.5 | -0.1 | 0.0 | 1.2
Cc1cc(OCCSc2nnc(-c3cccs3)n2C)ccc1Cl | -13.1 | -1.3 | 34.8* | 1.3 | -20.0
O=C(COC(=O)CSc1ccc(F)cc1)NC1CC1 | / | 0.8 | / | 15.5 | /
COC(=O)c1ccccc1NC(=O)c1ccco1 | -4.5 | -1.6 | 1.0 | -11.4 | -33.7*
SMILES | D1 potentiator | D3 ag | D1 ag | DRD3 antagonist | D1 antagonist
Cc1ccccc1-n1c(O)c(/C=C/C=Nc2ccccc2)c(=O)[nH]c1=O | 4.7 | 2.5 | 40.6* | -14.1 | -10.3
CCc1nc2ccc(C(=O)N3CCCCC3)cn2c1N(CCC(C)C)CCN(C)C | / | 53.1* | / | -10.7 | /
CC(C)C(=O)OC/C(O)=C(\C#N)c1nc2ccccc2[nH]1 | -6.2 | 3.8 | 2.3 | 9.5 | -24.8
Cc1c(C(=O)N2CCCCC2)c(S(=O)(=O)N2CCN(c3ccc(F)cc3)CC2)c(C)n1C | -9.2 | 1.6 | -1.1 | -12.2 | -14.9
O=C(NCCNc1ccnc2cc(Cl)ccc12)c1ccccc1F | -4.5 | -13.1 | 5.3 | -28.7 | -28.2
COc1ccc(OC)c(CNC(=O)CCCn2ccc3cc(S(=O)(=O)N4CCCC4)ccc32)c1 | -0.6 | 0.6 | 4.4 | 1.7 | -32.6*!
CCn1c(C)cc(/C=C2\SC(=O)N(CC(=O)Nc3ccc(C)c(C)c3)C2=O)c1C | -2.4 | 2.5 | 0.5 | -21.2 | -38.1*
CCOC(=O)c1c(C)[nH]c(C2=NNC(=Nc3ccc(OCC)cc3)SC2)c1C | -15.7 | -13.8 | -2.4 | -15.7 | -71.7*
COCCCNC(=O)c1ccc2nc(CCc3ccccc3)oc2c1 | -1.6 | 10.9 | -0.5 | / | -9.1
O=C(c1cccnc1)N1CCN(Cc2ccccc2Br)CC1 | 0.9 | -14.3 | -1.1 | -60.2* | 1.6
CCOc1ccc(CCNC(=O)CCc2c(C)nc3c(c(C)nn3-c3ccccc3)c2C)cc1OCC | -4.6 | 1.2 | 8.2 | / | -14.0
Cc1ccc(CN2CCCn3nc(C(=O)NCCc4ccc(Cl)cc4)cc3C2=O)cc1 | -0.3 | -13.4 | 10.1 | / | -3.9
CCOCCCNC(=O)c1ccc2c(c1)ncn2-c1ccccc1OC | -0.3 | 0.9 | 0.5 | -17.2 | -2.4
O=C(Nc1cccs1)Nc1ccc(Br)cc1F | 0.6 | 0.3 | 16.6 | 3.7 | -31.6*
Cc1cccc(-c2nnc(NC(=O)c3cccs3)s2)c1 | 0.3 | -2.0 | 1.1 | ? | -41.2*
CCCCCCCCNCCS(=O)(=O)NCc1ccccc1 | / | -40.8 | / | -81.0* | /
Cn1c(=O)c2c(-c3ccccc3)n3c(c2n(C)c1=O)C(c1ccc([N+](=O)[O-])cc1)Nc1ccccc1-3 (centres undefined) | -1.4 | -11.2 | 3.9 | / | -9.9
Cc1cccc(C(=O)Nc2c(-c3ccc(F)cc3)nc3ccccn23)c1 | -0.6 | 3.7 | -0.9 | / | -21.1
CCOc1ccc(OCC)c(-c2c(=O)n(OCc3ccc(C(C)(C)C)cc3)c3ccccc3[n+]2[O-])c1 | 2.0 | 51.8* | 0.8 | 11.2 | -10.8
CO[C@H]1C=CO[C@@]2(C)Oc3c(C)c(O)c4c(O)c(c5c(nc6cc(C)ccn65)c4c3C2=O)NC(=O)/C(C)=C\C=C[C@H](C)[C@H](O)[C@@H](C)[C@@H](O)[C@@H](C)[C@H](OC(C)=O)[C@@H]1C | / | -12.1 | / | / | /
COc1cc2c(-c3ccc(O)cc3)nc3c(c(C)nn3-c3ccccc3)c2cc1OC | -8.2 | 79.7* | 10.6 | 29.2 | 15.4
Cc1cc(C)nc(SCc2ccc([N+](=O)[O-])cc2)n1 | -6.5 | -2.6 | 3.6 | 1.6 | -4.3
CCOC(=O)c1c(NC(=O)COC(=O)c2cnccn2)sc(C)c1C | / | -0.7 | / | -8.0 | /
COc1cc(C(C(=O)NCC2CCCO2)N(C(=O)Cn2nnc3ccccc32)c2ccc(OC)c(OC)c2)ccc1O (centres undefined) | -4.0 | 15.6 | 0.3 | 15.5 | -79.9*
O=C(OCc1ccc(Br)cc1)c1cccnc1Cl | 0.8 | 6.1 | 2.9 | -11.1 | -12.0
COc1cccc(NC(=O)CCCCCN2C(=O)[C@@H]3Cc4ccccc4CN3C2=O)c1 | -2.7 | 1.0 | 5.6 | -0.7 | -13.8
